The whole screen tested about 360,000 compounds, of which about 2,800 (0.78%) were called active. The list comes from a sample in which actives are over-represented; it also holds similar structures and randomly drawn compounds. Values without a mark were called inactive. Cut-off read from the data, not from the text of the source: active = inhibition above about 26%; inactive = the rest.

This assay has as its system Nicotinate-nucleotide adenylyltransferase NadD (Staphylococcus aureus N315). Kind of assay: S. aureus NadD enzyme activity blockers – biochemical, colorimetric, uHTS, primary screen (AID 602399). The conditions noted are these: purified NadD enzyme, colorimetric absorbance read-out; at 20 µM; stronger effect = higher value.
Usually inhibition stands for the relative decrease from the control value, in per cent. Regarding `O=C(Nc1ccc(N2CCN(C(=O)c3cccs3)CC2)cc1)c1cccnc1Cl`, the inhibition was 4.87%. Under `Cc1cc(C)n2nc(C(=O)Nc3cccc(S(=O)(=O)N4CCOCC4)c3)nc2n1` stands -1.81%. Regarding `Oc1oc(-c2ccccc2Br)nc1/C=N/c1ccccn1`, the inhibition is -8.02%. For `Cc1ccc(CSCC2Nc3ccc(C(=O)N4CCN(c5ccc(F)cc5)CC4)cc3NC2=O)cc1` (configuration not stated), the inhibition is 73.7% (active). For `Cc1ccc2nc(/C(C#N)=C\c3ccc(OC(=O)c4cccs4)cc3)[nH]c2c1`, the inhibition was 40.4% (active). `CS(=O)(=O)N(CC(=O)N1CCCCCC1)c1cccc(Cl)c1Cl`: the inhibition is -9.97%. Regarding `CCc1ccc(-n2c(=S)sc3c(=O)n(-c4ccccc4OC)c(=S)[nH]c32)cc1`, the inhibition is 26.4% (active). In the case of `CC(=O)c1c(C)[nH]c(C(=O)COC(=O)c2cccc(S(=O)(=O)N(C)c3ccccc3)c2)c1C`, the inhibition was -2.3%. For `CS(=O)(=O)c1ccc2c(c1)SC1=NC(=O)/C(=C/c3ccco3)C(=N)N12`, the inhibition is 35% (active). On to `CCn1c(=N)c(S(=O)(=O)c2ccc(F)cc2)cc2c(=O)n3ccccc3nc21`, for which the inhibition is 7.46%. As for `Nc1[nH]c(=S)nc2nc(-c3ccccc3)c(-c3ccccc3)nc12`, the inhibition is 31.3% (active). With `C=CCCC(=O)Nc1nc(C)c(-c2csc(Nc3ccc(Cl)cc3)n2)s1`, the inhibition is 12.2%. Regarding `C/C(CC(C)C)=N\Oc1nc(C)cc(C)n1`, the inhibition was -5.32%.

For the molecule `O=C(NCC(O)c1nc2ccccc2[nH]1)c1ccc(Br)cc1` (configuration not stated), the inhibition is -3.28%. Under `O=C(CNC(=O)c1ccc2ccccc2c1)Nc1ncccc1O` stands 6.33%; under `OC(c1ccc(F)cc1)c1ncc(-c2cccc(C(F)(F)F)c2)[nH]1` (configuration not stated), 0.456%; under `Cc1cccc(N2CCN(C(=O)/C=C/c3ccco3)CC2)c1C`, -1.19%. The value for `O=C(c1ccccc1)N1CCN(C(=O)c2cc3nc(-c4ccccc4)cc(C(F)(F)F)n3n2)CC1` was 2.29%. As for `COc1ccccc1OCCOc1ccc(/C=C2\C(=N)N3N=C(C)SC3=NC2=O)cc1`, the inhibition is 29% (active). Under `CCCc1nc2c3ccccc3ccn2c1Cc1ccccc1C(F)(F)F` stands 1.56%. With `COc1ccc(-c2ccc(CN3C(C(C)C)C(=O)N(Cc4cn(CC5CCCCC5)nn4)CCS3(=O)=O)cc2)cn1` (configuration not stated), the inhibition was 4.8%.

Consider `COc1ccc(C2CC(c3ccccc3)=NN2C(=O)CSc2nccc(=O)[nH]2)cc1` (configuration not stated), for which the inhibition is 9.94%. With `CC(=O)Nc1ccc(C(=O)Nc2cccc(S(=O)(=O)NC3=NCCC3)c2)cc1`, the inhibition is 7.82%. As for `CCOC(=O)C1=C(C)c2ccccc2OC1C(=O)OCC` (configuration not stated), the inhibition was -1.62%. In the case of `Cc1occc1C(=O)NC1CCCN(Cc2ccc(CC(C)C)cc2)C1` (configuration not stated), the inhibition was -6.31%. As to `COC(=O)c1ccc2nc(-c3ccccc3)c(Cc3ccc(OC)cc3C)n2c1`, the inhibition is 10.9%.

For the molecule `COc1ccc([N+](=O)[O-])cc1NC(=O)c1ccc(N(Cc2ccccc2C)S(C)(=O)=O)cc1`, the inhibition is 11%. The value for `C[C@@H]1CN([C@H](C)CO)C(=O)CCCn2nncc2CO[C@@H]1CN(C)S(=O)(=O)c1cccc(C#N)c1` was 4.94%. Turning to `O=C(CSc1nnc(-c2cccnc2)n1Cc1ccco1)c1ccc(Cl)c(Cl)c1`, the inhibition was 30.6% (active).

For `COc1ccc(C)cc1NC(=O)c1ccc(-c2ccc(C(C)=O)cc2)o1`, the inhibition is -8.65%. With `Cc1nn(C)c(C)c1Sc1ccccc1N`, the inhibition was -4.87%. On to `COc1ccc(C2(CNC(=O)C(c3ccccc3)c3ccccc3)CCOCC2)cc1OC`, for which the inhibition was -2.03%.

For `c1ccc(-c2nccc(-c3ccc(-n4cnc5ccccc54)cc3)n2)nc1`, the inhibition was 65.6% (active). Regarding `C(=C\c1ccccc1)/CSc1nnc(-c2cccnc2)n1Cc1ccco1`, the inhibition is 14.6%. On to `COCCNC(=O)C(c1ccc(C)cc1)N(C(=O)CCC(=O)Nc1ccccn1)c1cccc(C)c1` (configuration not stated), for which the inhibition was -8.33%. As for `CC(C)CC1C(=O)N(Cc2cn(Cc3ccco3)nn2)CCS(=O)(=O)N1Cc1ccc(-c2ccc(Cl)c(Cl)c2)cc1` (configuration not stated), the inhibition was 35% (active).

Turning to `COC(=O)c1ccc(/C=N/N2C(C)CCCC2C)cc1` (configuration not stated), the inhibition was -8.27%.

On to `C[C@@H]1CN([C@@H](C)CO)C(=O)c2cccc(NS(=O)(=O)c3ccc(F)cc3)c2O[C@H]1CN(C)C(=O)NC1CCCCC1`, for which the inhibition was 4.79%. For `Cc1ccn2c(-c3csc(Nc4ccc(C(=O)O)cc4)n3)c(C)nc2c1`, the inhibition was -7.16%. For `CCC/C=C(\CCC)C(NC(=O)Cc1ccccc1)c1ccc(C(=O)OC)cc1` (configuration not stated), the inhibition was 10.4%.

Turning to `Cc1cc(C(=O)N/N=C/c2ccc(O)c([N+](=O)[O-])c2)c(C)n1-c1ccc(F)cc1`, the inhibition was 33.3% (active).

For the molecule `COc1ccc(Cc2nnc(SCC(=O)N(c3ccccc3)C(C)C)n(N)c2=O)cc1`, the inhibition is -0.371%.

`O=C(COC(=O)c1cc(=O)[nH]c2ccccc12)Nc1nc(-c2cccc(Br)c2)cs1`: the inhibition is 42.5% (active). On to `CCCSc1nc2[nH]ncc2c(=O)[nH]1`, for which the inhibition is 0.611%. On to `CCn1cc(C(=O)NCCCN2CCCCCC2)c(=O)c2cc(S(=O)(=O)N3CCc4ccccc4C3)ccc21`, for which the inhibition was 25.6% (active). With `Cc1noc(/C=C/c2ccco2)c1S(=O)(=O)N1CCC(C(=O)N2CCc3ccccc32)CC1`, the inhibition was 31.6% (active). `C[C@H](CO)N1C[C@H](C)[C@H](CN(C)C(=O)Nc2ccc(C(F)(F)F)cc2)Oc2c(NC(=O)c3ccncc3)cccc2C1=O`: the inhibition was 34% (active). Turning to `Cc1cc(C)c2c(c1)cc(C)c1nnc(SCC(=O)Nc3cc(C)on3)n12`, the inhibition was 0.406%. `Cc1noc(/C=C/c2ccco2)c1S(=O)(=O)N1CCC(C(=O)Nc2ccc(Cl)cn2)CC1`: the inhibition was 16.8%. For `COc1cccc(N(CC(=O)NC2CCCCCC2)S(=O)(=O)c2ccccc2)c1`, the inhibition is -2.69%. As for `O=C(Nc1nnc(-c2ccc(Cl)cc2)o1)c1ccccc1Br`, the inhibition is 9.64%. As for `NS(=O)(=O)c1ccc(NS(=O)(=O)/C=C/c2ccccc2)cc1`, the inhibition was -1.06%.

As to `CC(C)C[C@H]1CNC(=O)C(=O)N1C[C@H]1CCCN1C[C@H](Cc1ccc(O)cc1)N1C[C@H](CC(C)C)N(CC2CCCCCC2)C(=O)C1=O`, the inhibition is 23.7%.

As to `CON(C)S(=O)(=O)c1ccc2c(c1)NC(=O)C1CCCN21` (configuration not stated), the inhibition is 10.3%. Under `c1ccc(CN2CCC(N=C3NN=C(c4ccc5c(c4)OCCO5)CS3)CC2)cc1` stands 17%. The value for `CCOC(=O)c1ccccc1N1C(=O)C2Sc3[nH]c(=O)sc3C(/C=C/c3ccccc3)C2C1=O` (configuration not stated) was 42.2% (active). As for `CC(C)COC(=O)c1ccc(NC(=O)C2C3C=CC(C3)C2C(=O)O)cc1` (configuration not stated), the inhibition was 3.38%. Regarding `COc1cc(-c2nnn(CC(=O)NCc3ccccc3)n2)cc(OC)c1OC`, the inhibition is 1.36%.

In the case of `CCSC1=NCCN1C(=O)c1ccc(S(=O)(=O)N(CC)CC)cc1`, the inhibition was 3.55%.

`CC(=O)Nc1ccc(S(=O)(=O)N2CCC(C(=O)NC3CC3)CC2)cc1`: the inhibition was 3.08%.

Regarding `O=S(=O)(c1ccc(-c2ccccc2)cc1)N1CCCC1`, the inhibition was -5.08%. On to `COc1ccc(Cl)cc1S(=O)(=O)N1CCC(O)(c2ccc(Cl)cc2)CC1`, for which the inhibition was -4.67%. Regarding `COC(=O)[C@@]1(Cc2ccc(F)cc2)[C@H]2c3cc(C(=O)N4CCCC4)n(Cc4ccc(OC(F)(F)F)cc4)c3C[C@H]2CN1C(=O)c1ccccc1`, the inhibition is 13.9%. Consider `CCN(CC)S(=O)(=O)c1cccc(-c2n[nH]c(=S)n2/N=C/c2ccc(C(=O)OC)cc2)c1`, for which the inhibition was 24.3%. For `C=CCN1C(=O)C(O)(CC(=O)c2ccccn2)c2ccccc21` (configuration not stated), the inhibition was 13.4%.

Turning to `CN(CC(=O)N1CCN(c2ccccc2)CC1)S(=O)(=O)c1cccs1`, the inhibition was -2.17%. For the molecule `CCOc1ccc(CN2CCNC(=O)C2CC(=O)NCCCC2CCCC2)cc1` (configuration not stated), the inhibition is 8.04%. Turning to `O=C1CCCN1C(=O)COc1ccc([N+](=O)[O-])cc1`, the inhibition was 0.0869%. The value for `COc1cc(C(=O)Nn2c(O)c(C3=c4ccccc4=NC3=O)sc2=S)ccc1O` was 9.44%. Take `C=CCc1cccc2cc(C(=O)N3CCN(C(=O)OCC)CC3)c(=O)oc12`: the inhibition is -4.59%. The value for `COc1cc(-c2nnc(Cn3cc(C(F)(F)F)ccc3=O)o2)cc(OC)c1OC` was -3.86%; that for `COc1ccc(C(=O)N2CCCC(C(=O)c3ccccc3OC)C2)cc1OC` (configuration not stated) was -7.22%. Under `Cn1c2c(c(=O)n(C)c1=O)[C@@H]1c3c(ccc4ccccc34)OC[C@@H]1CO2` stands 1.89%. Under `Cc1cc(C)cc(N(CC(=O)Nc2c(C)n(C)n(-c3ccccc3)c2=O)S(C)(=O)=O)c1` stands 0.515%; under `Cc1nn(-c2ccc(F)cc2)c(Cl)c1/C=C(/CCC(=O)O)c1nc2ccccc2s1`, 6.39%; under `COc1c(F)c(F)c(-c2csc(N)n2)c(F)c1F`, -5.11%.

In the case of `Fc1ccc2c(c1)C(c1cccnc1)=NNC(c1cccs1)=N2`, the inhibition is -1.68%.

The values above are taken from PubChem BioAssay AID602399 (Sanford-Burnham Center for Chemical Genomics, 2012).
